Results taken from PubChem BioAssay AID1159580 (chemical genetic matrix, 2015).
The whole screen tested about 5,500 compounds, of which about 2,000 (36%) were called active. Not shown: some 18% with an inconclusive outcome. Rule as the data show it: active = normalized growth mostly below about 0.91 (no sharp cut-off); inconclusive = no clear call, values can overlap the other calls; inactive = mostly above about 0.92. The list shows a part of the results.

Assay: chemical genetic growth profiling, strain panel (AID 1159580);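 also: tested at 20 µM; growth read once vehicle control cultures reached saturation at 30 °C; 1 = growth at the plate median or of vehicle wells; lower values mean less growth of the strain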
Details: S. cerevisiae deletion strains, growth OD

Measured: normalized growth

C=C1C2CC[C@@]3(C)[C@H](c4ccoc4)OC(=O)C[C@]13O[C@H]1CC(=O)C(C)(C)C(CC(=O)OC)[C@@]21C (some centres not stated)
inactive: locus YAL021C, strain ccr4, hits give low values 1.01 | locus YAL026C, strain drs2, hits give low values 0.981 | locus YAL030W, strain snc1, hits give low values 0.983 | locus YBL061C, strain skt5, hits give low values 0.981 | locus YBR009C, strain hhf1, hits give low values 0.995 | locus YBR021W, strain FUR4, hits give low values 1 | locus YBR023C, strain chs3, hits give low values 0.977 | locus YBR171W, strain sec66, hits give low values 0.953 | locus YBR229C, strain ROT2, hits give low values 0.989 | locus YBR231C, strain swc5, hits give low values 0.983 | locus YBR279W, strain paf1, hits give low values 0.979 | locus YCL011C, strain gbp2, hits give low values 0.962 | locus YCL016C, strain dcc1, hits give low values 1.01 | locus YCL029C, strain bik1, hits give low values 0.992 | locus YCL061C, strain MRC1, hits give low values 0.987 | locus YCL069W, strain vba3, hits give low values 0.964 | locus YCR088W, strain abp1, hits give low values 0.964 | locus YDL005C, strain med2, hits give low values 0.969 | locus YDL035C, strain GPR1, hits give low values 0.984 | locus YDL040C, strain nat1, hits give low values 0.966 | locus YDL074C, strain BRE1, hits give low values 1.01 | locus YDL101C, strain DUN1, hits give low values 1 | locus YDL185W, strain tfp1, hits give low values 1.01 | locus YDL192W, strain arf1, hits give low values 0.988 | locus YDR001C, strain nth1, hits give low values 0.976 | locus YDR069C, strain doa4, hits give low values 0.975 | locus YDR101C, strain arx1, hits give low values 0.986 | locus YDR137W, strain rgp1, hits give low values 0.922 | locus YDR159W, strain sac3, hits give low values 0.948 | locus YDR162C, strain NBP2, hits give low values 0.962 | locus YDR195W, strain ref2 0.978 | locus YDR297W, strain sur2, hits give low values 0.983 | locus YDR318W, strain mcm21, hits give low values 0.998 | locus YDR334W, strain swr1, hits give low values 0.966 | locus YDR335W, strain msn5, hits give low values 0.972 | locus YDR388W, hits give low values 1.02 | locus YDR392W, strain spt3, hits give low values 0.958 | locus YDR502C, strain sam2, hits give low values 1.01 | locus YEL003W, strain gim4, hits give low values 0.979 | locus YEL037C, strain rad23, hits give low values 0.97 | locus YEL061C, strain CIN8 (second series), hits give low values 0.966 | locus YER015W, strain faa2, hits give low values 0.987 | locus YER016W, strain bim1, hits give low values 0.975 | locus YER110C, hits give low values 1.01 | locus YER111C, strain swi4, hits give low values 0.978 | locus YER155C, strain BEM2 (second series), hits give low values 0.991 | locus YER155C, strain BEM2, hits give low values 1.01 | locus YER167W, strain BCK2, hits give low values 0.984 | locus YFR010W, strain ubp6, hits give low values 0.963 | locus YGL078C, strain dbp3, hits give low values 1.02 | locus YGL086W, strain mad1, hits give low values 1 | locus YGL167C, strain pmr1, hits give low values 0.97 | locus YGL173C, strain kem1, hits give low values 0.969 | locus YGL227W, strain vid30, hits give low values 0.973 | locus YGL240W, strain doc1, hits give low values 0.974 | locus YGL248W, strain PDE1, hits give low values 0.998 | locus YGL253W, strain hxk2, hits give low values 0.952 | locus YGR135W, strain pre9, hits give low values 1.03 | locus YGR252W, strain gcn5, hits give low values 1.01 | locus YHR013C, strain ard1, hits give low values 0.974 | locus YHR027C, strain rpn1, hits give low values 0.985 | locus YHR030C, strain SLT2, hits give low values 0.996 | locus YHR079C, strain IRE1 (second series), hits give low values 0.998 | locus YHR094C, strain hxt1, hits give low values 1.01 | locus YHR129C, strain ARP1, hits give low values 1.01 | locus YHR142W, strain chs7, hits give low values 0.969 | locus YHR200W, strain rpn10, hits give low values 1.01 | locus YIL066C, strain RNR3, hits give low values 0.989 | locus YIL073C, strain SPO22, hits give low values 1.04 | locus YIL125W, strain kgd1, hits give low values 1 | locus YIR030C, strain dcg1, hits give low values 1 | locus YJL092W, strain hpr5, hits give low values 0.967 | locus YJL095W, strain BCK1 (second series), hits give low values 0.991 | locus YJL095W, strain BCK1, hits give low values 1.03 | locus YJL115W, strain asf1, hits give low values 0.973 | locus YJL129C, strain trk1, hits give low values 0.961 | locus YJL134W, strain LCB3, hits give low values 1.01 | locus YJL154C, strain vps35, hits give low values 0.973 | locus YJL164C, strain tpk1, hits give low values 1 | locus YJL166W, strain qcr8, hits give low values 0.977 | locus YJL168C, strain set2, hits give low values 0.998 | locus YJL187C, strain SWE1 (second series), hits give low values 1.01 | locus YJL187C, strain SWE1, hits give low values 0.974 | locus YKL009W, strain mrt4, hits give low values 0.968 | locus YKL068W, hits give low values 1 | locus YKL085W, strain MDH1 (second series), hits give low values 0.989 | locus YKL085W, strain MDH1, hits give low values 0.989 | locus YKL160W, strain elf1, hits give low values 1.01 | locus YKR001C, strain vps1, hits give low values 1 | locus YKR026C, strain gcn3, hits give low values 0.979 | locus YKR091W, strain srl3, hits give low values 0.986 | locus YLL001W, strain dnm1, hits give low values 1.01 | locus YLL026W, hits give low values 0.981 | locus YLL041C, strain sdh2, hits give low values 0.974 | locus YLR027C, strain aat2, hits give low values 0.996 | locus YLR039C, strain RIC1, hits give low values 0.794 | locus YLR058C, strain SHM2, hits give low values 1 | locus YLR102C, strain apc9, hits give low values 1 | locus YLR221C, strain rsa3, hits give low values 0.957 | locus YLR258W, strain gsy2, hits give low values 0.975 | locus YLR262C, strain YPT6 (second series), hits give low values 0.923 | locus YLR262C, strain YPT6, hits give low values 0.701 | locus YLR268W, strain sec22, hits give low values 0.984 | locus YLR320W, strain mms22, hits give low values 0.964 | locus YLR342W, strain FKS1 (second series), hits give low values 1 | locus YLR342W, strain FKS1, hits give low values 0.993 | locus YLR357W, strain rsc2, hits give low values 0.991 | locus YLR370C, strain arc18, hits give low values 0.955 | locus YLR371W, strain rom2, hits give low values 1.01 | locus YLR384C, strain iki3, hits give low values 0.964 | locus YLR418C, strain cdc73, hits give low values 1.01 | locus YML016C, strain PPZ1, hits give low values 0.995 | locus YML032C, strain rad52, hits give low values 1.02 | locus YML120C, strain ndi1, hits give low values 0.973 | locus YML124C, strain tub3, hits give low values 1.01 | locus YMR058W, strain fet3, hits give low values 0.983 | locus YMR078C, strain ctf18, hits give low values 1.01 | locus YMR125W, strain sto1, hits give low values 0.98 | locus YMR129W, hits give low values 0.985 | locus YMR205C, strain PFK2, hits give low values 1.03 | locus YMR223W, strain ubp8, hits give low values 1 | locus YMR231W, strain pep5, hits give low values 0.943 | locus YMR307W, strain GAS1, hits give low values 0.998 | locus YNL067W, strain RPL9B, hits give low values 1.02 | locus YNL071W, strain lat1, hits give low values 0.982 | locus YNL128W, strain TEP1, hits give low values 0.996 | locus YNL209W, strain ssb2, hits give low values 0.978 | locus YNL233W, strain BNI4, hits give low values 0.969 | locus YNL248C, strain rpa49, hits give low values 0.986 | locus YNL250W, strain rad50, hits give low values 1.02 | locus YNL271C, strain bni1, hits give low values 1 | locus YNL298W, strain CLA4, hits give low values 1.01 | locus YNL307C, strain MCK1, hits give low values 1.01 | locus YNL322C, strain KRE1 (second series), hits give low values 0.967 | locus YNR049C, strain mso1, hits give low values 0.982 | locus YNR052C, strain pop2, hits give low values 1.01 | locus YOL012C, strain htz1 0.839 | locus YOL147C, strain pex11, hits give low values 1.01 | locus YOR001W, strain rrp6, hits give low values 0.944 | locus YOR061W, strain CKA2, hits give low values 0.993 | locus YOR069W, strain VPS5, hits give low values 1 | locus YOR070C, strain gyp1, hits give low values 1.01 | locus YOR080W, strain dia2, hits give low values 0.957 | locus YOR083W, strain WHI5, hits give low values 1.01 | locus YOR106W, strain vam3, hits give low values 0.982 | locus YOR136W, strain idh2, hits give low values 1 | locus YOR144C, strain elg1, hits give low values 1.01 | locus YOR184W, strain ser1, hits give low values 0.985 | locus YOR265W, strain rbl2, hits give low values 1 | locus YOR270C, strain vph1, hits give low values 0.957 | locus YOR290C, strain snf2, hits give low values 0.97 | locus YOR316C, strain cot1, hits give low values 1 | locus YPL051W, strain arl3, hits give low values 0.995 | locus YPL078C, strain atp4, hits give low values 1.01 | locus YPL106C, strain sse1, hits give low values 0.978 | locus YPL240C, strain hsp82, hits give low values 0.965 | locus YPL241C, strain CIN2, hits give low values 0.998 | locus YPR119W, strain clb2, hits give low values 1.01 | locus YPR141C, strain kar3, hits give low values 0.997 | locus YPR163C, strain tif3, hits give low values 1.01 | locus YPR167C, strain met16, hits give low values 1 | strain wtn01, hits give low values 0.987
